In PubChem BioAssay AID602410 (Johns Hopkins Ion Channel Center, 2012) one finds B-score data, which are given here for 102 compounds.

Each structure is given as a SMILES string. In all, about 340,000 compounds went through this assay and about 2,800 (0.82%) were called active. This is one part of a sample in which actives are shown more often than they occur.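 The calls were made as follows: active = B-score under library mean minus 4 SD, starting fluorescence ratio at most library mean plus 5 SD; inactive = the rest.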

The target in the experiment is Potassium channel subfamily K member 3 (Homo sapiens) (UniProt O14649). In words: human KCNK3 channel inhibitors, primary screen, CHO cells, FluxOR thallium flux, B-score (AID 602410).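 As to B-score: more negative B-score means stronger inhibition of thallium flux through KCNK3.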 The note with it: FluxOR fluorescence, at 10 µM; active compounds read low.
Potassium channel subfamily K member 3 (Homo sapiens), sequence (O14649 whole entry, looked up): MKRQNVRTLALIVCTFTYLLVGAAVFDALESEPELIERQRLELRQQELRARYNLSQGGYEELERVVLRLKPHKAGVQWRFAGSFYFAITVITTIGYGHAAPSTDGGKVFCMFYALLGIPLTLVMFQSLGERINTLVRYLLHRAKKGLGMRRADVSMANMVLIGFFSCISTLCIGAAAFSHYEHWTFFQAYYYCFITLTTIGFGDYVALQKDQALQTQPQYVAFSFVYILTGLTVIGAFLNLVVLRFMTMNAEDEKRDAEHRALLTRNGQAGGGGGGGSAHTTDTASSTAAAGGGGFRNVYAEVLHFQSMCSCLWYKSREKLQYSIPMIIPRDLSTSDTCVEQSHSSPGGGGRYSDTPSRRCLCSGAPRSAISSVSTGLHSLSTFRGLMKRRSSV
Turning to `CCCNC(=O)c1ccc(N2CCC3(CC2)CC(c2cccc(Br)c2)=NO3)c(NC(=O)c2ccco2)c1`, the B-score result was “inactive”. Under `O=S(=O)(Nc1ccc(O)c2ccccc12)c1ccc(OC(F)(F)F)cc1` stands “inactive”; under `CC(Sc1nc2ccccc2c(=O)n1Cc1ccco1)C(=O)c1ccccc1` (configuration not stated), -8.93 (active). Under `O=C1Nc2ccc(Br)cc2/C1=N/N=C/C1=C(N2CCOCC2)C(=C\c2ccccc2)/CC1` stands “inactive”; under `O=C(Oc1ccc(Br)cc1C(=S)N1CCOCC1)c1cccc([N+](=O)[O-])c1`, -11.4 (active); under `c1ccc(C2c3[nH]c4ccccc4c3CCN2Cc2cccn2-c2cccnc2)nc1` (configuration not stated), “inactive”. On to `Cc1c(C(=O)NCC2CCCO2)sc2nc(-c3ccccc3)cn12` (configuration not stated), for which the B-score result is “inactive”. The value for `CC1CCN(C(=O)/C(=C\c2ccccc2F)NC(=O)c2ccccc2)CC1` was “inactive”; that for `COc1ccc(CN(C)C(C)C(=O)NC2CCCc3ccccc32)cc1` (configuration not stated) was “inactive”. Under `CC(C)(C)OC(=O)Nc1ccc([C@@H](NC(=O)OC(C)(C)C)C(=O)OC(C)(C)C)cc1` stands “inactive”. Under `CC(C)n1c(COc2ccccc2)nc2ccccc21` stands “inactive”; under `COc1ccc(C)cc1NC(=O)CNCc1cccs1`, “inactive”. With `COC(c1ccccc1)c1nnc(CCC(=O)N2CCN(CCOc3ccccc3)CC2)o1` (configuration not stated), the B-score entry is “inactive”. The value for `COc1cccc(C(O)c2nc3ccccc3n2C)c1` (configuration not stated) was “inactive”; that for `CNc1ccc([N+](=O)[O-])cc1C(=O)O` was “inactive”; that for `O=C(CSc1nnc2n1CCCN2)c1ccccc1` was “inactive”. The value for `N/C(=N\OC(=O)Cc1ccc([N+](=O)[O-])cc1)c1ccccn1` was “inactive”; that for `COc1ccccc1N1CCN(c2ncnc3sc(C)c(-c4ccccc4)c23)CC1` was -14.3 (active). The value for `O=C(NCCc1ccccc1)c1cccc(NC(=O)c2ccccc2)c1` was “inactive”; that for `CCCNC(=O)CSc1nc(Cc2ccccc2)nc2ccccc12` was “inactive”. As to `COc1ccccc1N1CCN(c2ccc([N+](=O)[O-])nc2)CC1`, the B-score entry was “inactive”. As for `COC(=O)c1sc(SC)c(S(=O)(=O)C(C)C)c1N/N=C(\C#N)S(=O)(=O)c1ccccn1`, the B-score result was “inactive”.

On to `Cc1ccc(C(=O)NNC(=O)CSc2nnc3ccccn23)cc1`, for which the B-score entry was “inactive”. Under `N/C(Cc1ccc([N+](=O)[O-])cc1)=N\OC(=O)COc1ccc2ccccc2c1` stands -8.91 (active); under `NS(=O)(=O)c1ccc(N2C(=O)C3C4CC(C(Br)C4Br)C3C2=O)cc1` (configuration not stated), “inactive”. As to `Fc1cc(Br)ccc1NC(=S)Nc1cccnc1`, the B-score entry was “inactive”. The value for `CC(C)n1c(O)c(N=Nc2ccccn2)c2ccccc21` was “inactive”; that for `Oc1ccc(/C=N/Nc2nc(-c3ccccc3F)nc3ccccc23)c(O)c1` was -11 (active). Under `O=C(c1c(F)cccc1Cl)N1CCN(S(=O)(=O)c2ccc3c(c2)OCCCO3)CC1` stands “inactive”. The value for `COc1ccc(CNC(=O)C2CCC(CNc3c(N4CCOCC4)c(=O)c3=O)CC2)cc1` (configuration not stated) was “inactive”; that for `CSCc1cc(N2CCOCC2)nc(SCc2ccc(Cl)cc2Cl)n1` was “inactive”; that for `CCN(C[C@H]1N[C@@](CC)(C(=O)OC)[C@H]2C(=O)N(Cc3ccccc3)C(=O)[C@@H]12)S(=O)(=O)c1ccccc1` was “inactive”. For the compound `O=C(NC(=S)N1CCCCC1c1cccnc1)c1ccccc1` (configuration not stated), the B-score entry was “inactive”. The value for `CCCC(=O)Nc1ccccc1N1CCN(C(=O)c2ccccc2)CC1` was “inactive”; that for `COc1cccc(COc2ccc(N(C)S(=O)(=O)c3ccccc3)cc2)c1` was -13.2 (active).

As for `CSc1nnc2c(n1)OC(c1ccsc1)N(C(C)=O)c1ccccc1-2` (configuration not stated), the B-score is -9.55 (active). As to `Cc1nn(C)c(Oc2ccc(Cl)cc2)c1C=O`, the B-score result is “inactive”. The value for `COc1nc(NCc2ccc(Cl)cc2)nc(OC)n1` was “inactive”; that for `Cc1ccccc1NC(=O)CSc1nc2ccc(Nc3nc(N4CCOCC4)nc(N4CCOCC4)n3)cc2s1` was “inactive”; that for `COc1ccc([N+](=O)[O-])cc1-c1nc2ccccc2nc1-c1ccccc1` was -12 (active). In the case of `COc1cc(C(=O)CCc2ccc3c(c2)OCO3)cc(OC)c1OC`, the B-score result is “inactive”. Under `Cc1cc(C)nc(NNC2=CC(=O)CC(C)(C)C2)n1` stands “inactive”; under `CN1CCN(CCC(=O)N/N=C/C=C2\N(C)c3ccccc3C2(C)C)CC1`, “inactive”; under `CN(CC(=O)NCCc1ccc(S(N)(=O)=O)cc1)CC(=O)Nc1ccc(F)c(F)c1F`, “inactive”.

In the case of `CCC1CCCCN1C(=S)Nc1ccc(C(C)=O)cc1` (configuration not stated), the B-score entry is “inactive”.

For `CCCC(C)c1nnc(NC(=O)C2CC(=O)N(c3ccc(OCC)cc3)C2)s1` (configuration not stated), the B-score result was “inactive”. The value for `COc1cc(C(=S)N2CCOCC2)cc(OC)c1OC(=O)c1cc([N+](=O)[O-])cc([N+](=O)[O-])c1` was “inactive”; that for `Nc1nnc2c(C(F)(F)F)nc3ccccc3n12` was “inactive”; that for `O=C(CC1NCCNC1=O)Nc1ccc(Oc2ccccc2)cc1` (configuration not stated) was “inactive”. The value for `Cc1cccc2cc(CN(Cc3nnnn3Cc3ccccc3)C3CCCC3)c(=O)[nH]c12` was -10.8 (active); that for `Cc1occc(=O)c1OCc1ccc(F)cc1` was “inactive”. The value for `CC(=O)Nc1ccc(NC(=O)CN2CCCC(C)C2)c(Cl)c1` (configuration not stated) was “inactive”; that for `COC(=O)C(C)Sc1ccc2nnc(-c3cccc(F)c3)n2n1` (configuration not stated) was “inactive”; that for `CC(Oc1ccccc1[N+](=O)[O-])C(=O)N/N=C/c1ccoc1` (configuration not stated) was “inactive”.

`O=[N+]([O-])c1ccc2c(c1)Nc1nc3ccccc3nc1N2`: the B-score result was “inactive”.

`Cc1cc(NC(=O)C(C)SCC(=O)Nc2ccccc2N2CCCCC2)no1` (configuration not stated): the B-score entry was “inactive”. Under `Cc1cccc(N(C(=O)Cc2cccs2)C(C(=O)NC2CCCC2)c2ccsc2)c1` (configuration not stated) stands “inactive”; under `Cc1cccc(C(=O)Nc2ccccc2N2CCN(c3ccc(F)cc3)CC2)c1`, -12.2 (active).

In the case of `COC(=O)c1cc2c(ccn2C)n1C`, the B-score result is “inactive”.

For the compound `COc1cccc(CN(C)CC(=O)Nc2ccccc2C(=O)Nc2ccccc2)c1`, the B-score entry is “inactive”. Under `O=C(NC1CCC(O)CC1)c1ccccc1OCc1ccc(F)cc1` (configuration not stated) stands “inactive”; under `Cc1cccc(N=C2NC(=O)CS2)c1C`, “inactive”; under `CC12CN3CC(C)(CN(C1)C3c1ccc(Cl)cc1Cl)C2=O` (configuration not stated), “inactive”. The value for `Cc1cc(C)c(S(=O)(=O)c2ccccc2)c(OC(=O)c2c(F)cccc2Cl)n1` was -14.3 (active); that for `CCOc1ccc2oc(C(=O)N(CC)CC(=O)Nc3ccc(NC(C)=O)cc3)c(C)c2c1` was “inactive”; that for `CCOc1ccc(NS(=O)(=O)c2cc(C)c(C)cc2C)cc1` was “inactive”.

For `O=[N+]([O-])c1cc([N+](=O)[O-])c(Oc2cc(F)cc(F)c2F)cc1NN1CCCCC1`, the B-score result is “inactive”.

As for `O=C(Nc1cccc(S(=O)(=O)Nc2ccc(Cl)cc2)c1)c1ccc2c(c1)OCCO2`, the B-score is -9.14 (active). The value for `Cc1ccc(CS(=O)(=O)CCC(=O)NC2CC2)cc1` was “inactive”; that for `Cc1cc([N+](=O)[O-])ccc1NC1CCCC1` was “inactive”; that for `Cc1nc(CNS(=O)(=O)c2cc([N+](=O)[O-])ccc2C)cs1` was “inactive”. Consider `O=C(NNC1=C(C(=O)C(F)(F)F)CCC1)c1ccncc1`, for which the B-score entry is “inactive”. The value for `COc1ccccc1N1CCN(/N=C/c2ccc(O)cc2O)CC1` was “inactive”. The value for `COc1ccccc1N1CCN(C(=O)c2cc3c(-c4ccc(Cl)cc4)nn(C)c3s2)CC1` was -10.1 (active).

With `Cc1cc(NC(=O)Nc2ccc(Cl)cc2)n(-c2ccccc2)n1`, the B-score is -10.7 (active). Under `CCCCCCC(O)(CCN1CCCCC1)c1ccccc1` (configuration not stated) stands “inactive”; under `CCOC(=O)c1sc(-c2cccc([N+](=O)[O-])c2)cc1N`, “inactive”; under `CC(Nc1nc(N2CCCC2)nc2ccccc12)c1ccccc1` (configuration not stated), “inactive”.

Take `FC(F)(F)c1cccc(-c2cc3ccccc3nc2N2CCCC2)c1`: the B-score is -9.37 (active). For the compound `COc1ccc2c(c1)c(=O)c(C(=O)c1ccc(Cl)cc1)cn2CC(=O)Nc1ccc(F)cc1`, the B-score entry is “inactive”. The value for `CN(CCNC(=O)c1cc2c(-c3ccccc3F)nn(C)c2s1)C1CCCCC1` was “inactive”; that for `CCCC(=O)Nc1ccc(Cl)c(NC(=O)c2ccc(Br)o2)c1` was -9.33 (active); that for `CC(=O)N1c2ccc(S(=O)(=O)N3CCC(C(=O)N4CCN(c5ccccc5)CC4)CC3)cc2CC1C` (configuration not stated) was “inactive”. Take `CCC(C)Sc1nc2c(c(=O)[nH]c(=O)n2C)n1CC(O)COc1cccc2ccccc12` (configuration not stated): the B-score result was “inactive”.

As for `OC(CN=c1sc2ccccc2n1CC(O)COc1ccccc1)COc1ccccc1` (configuration not stated), the B-score was -12.6 (active). Under `CCOc1ccc(N(C)Cc2cc(=O)oc3ccc(OC)cc23)cc1` stands “inactive”; under `CCOC(=O)C1CCCN(C(=O)c2sc3nc(C)nc(N4CCOCC4)c3c2C)C1` (configuration not stated), “inactive”.

With `COc1ccc(OC)c(NC(=O)c2sc3nc(C)cc(C)c3c2N)c1`, the B-score entry was “inactive”.

Turning to `CSc1cccc(NC(=S)N(Cc2ccccc2)Cc2ccccn2)c1`, the B-score result was “inactive”. Under `Cc1ccc(NC(=O)c2cc([N+](=O)[O-])ccc2Cl)c(O)c1` stands -10.1 (active); under `CC1(C)Cc2ccccc2-c2nnc(-c3cccc(O)c3)n21`, “inactive”; under `Cc1ccc(NC(=O)Nc2cc(-c3ccccc3)nn2C)cc1Cl`, “inactive”.

Consider `O=C1OC(Oc2ccc(Br)cc2)(c2ccccc2)c2ccccc21` (configuration not stated), for which the B-score is -10.1 (active). In the case of `CC(NC(=S)Nc1ccccc1)C(c1cccs1)N1CCOCC1` (configuration not stated), the B-score entry was “inactive”. With `CS(=O)(=O)N(CC(=O)N1CCc2ccccc2C1)c1ccc(Br)cc1`, the B-score result was “inactive”. The value for `CCn1cc(C(=O)NCCCN2CCCCCC2)c(=O)c2cc(S(=O)(=O)N3CCc4ccccc4C3)ccc21` was “inactive”; that for `NS(=O)(=O)c1ccc(CCNC(=O)COC(=O)COc2cccc(C(F)(F)F)c2)cc1` was “inactive”. Under `Cc1cccc(NC(=O)c2ccc(S(=O)(=O)N(C)c3ccccc3)cc2)n1` stands “inactive”. The value for `CC(C)(C)n1nnnc1C(c1cccs1)N(Cc1cccnc1)CC1CCCO1` (configuration not stated) was “inactive”. Turning to `Cc1ccnc(N2C(=O)c3ccccc3C2Nc2ccc3c(c2)OCCO3)c1` (configuration not stated), the B-score result was “inactive”. The value for `Cc1c(C(=O)N2CCCc3ccccc32)sc2nc(-c3ccccc3)cn12` was -9.27 (active); that for `C[n+]1ccccc1C1CCCC/C1=N\Nc1ccc([N+](=O)[O-])cc1[N+](=O)[O-]` (configuration not stated) was “inactive”.
